The list is not random: actives were taken first. Their share in the collection is about 6.3%.
TGFb inhibitor = TGF-b pathway inhibition; 1.2% of 410,000 active; AID 588855; HepG2 CAGA-GFP TGF-b/SMAD3 reporter, GFP fluorescence, 18 h; TGF-beta stimulated, 500 pg/mL final; Potency, µM (titrated, usually from 46.1 µM), for inactives: top-dose activity, negative = inhibition, most hits filed as inhibitors; further: on the % scale 0 is the no-effect control and ±100 the full control effect; nearly all actives have a fitted effect of over 65% in size
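Read-out: total well GFP (ex488/em500-530) summed from mean per-cell fluorescence. Cells: HEPG2 CAGA-GFP, 1% FBS DMEM, 18 h at 37 degrees C with 500 pg/mL final TGF-beta. Unstimulated wells served as the full-inhibition control; stimulated DMSO wells = 0%.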
VP16 counter = counter-screen for ROR gamma inhibitors: Gal4-VP16 reporter. Drosophila S2 Gal4-VP16 UAS-luciferase, luminescence, 20 h. Potency, µM (series often up to 53.6 µM), without a hit: at the highest dose activity, negative = inhibition, hits mostly inhibitors. 3.5% of 310,000 active;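 further: Gal4-VP16 expression switched on by copper sulfate through the metallothionein promoter; on the % scale 0 is the no-effect control and ±100 the full control effect; nearly all actives have a fitted effect of over 50% in size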
S2 tox = cell viability loss in ATXN counter-screen. AID 651635. Potency, µM (doses to about 56.7 µM), usual class: cytotoxic. 0.49% of 400,000 active. S2 cells (HEK-293 line with an ATXN2-luciferase reporter) viability, CellTiter-Fluor protease fluorescence, 24 h; further: nearly all actives have a fitted effect of over 40% in size
RORgamma inh = inhibitors of mouse ROR gamma transcriptional activity. P51450. Drosophila S2 Gal4-RORgamma UAS-luciferase reporter, 20 h. Potency, µM (top dose mostly 53.6 µM), for the others: at the highest dose activity change, negative = inhibition, hits mostly inhibitors. 5.4% of 310,000 active; further: on the % scale 0 is the no-effect control and ±100 the full control effect; nearly all actives have a fitted effect of over 60% in size
Target sequence (P51450 whole entry, looked up, the tested form may be a part): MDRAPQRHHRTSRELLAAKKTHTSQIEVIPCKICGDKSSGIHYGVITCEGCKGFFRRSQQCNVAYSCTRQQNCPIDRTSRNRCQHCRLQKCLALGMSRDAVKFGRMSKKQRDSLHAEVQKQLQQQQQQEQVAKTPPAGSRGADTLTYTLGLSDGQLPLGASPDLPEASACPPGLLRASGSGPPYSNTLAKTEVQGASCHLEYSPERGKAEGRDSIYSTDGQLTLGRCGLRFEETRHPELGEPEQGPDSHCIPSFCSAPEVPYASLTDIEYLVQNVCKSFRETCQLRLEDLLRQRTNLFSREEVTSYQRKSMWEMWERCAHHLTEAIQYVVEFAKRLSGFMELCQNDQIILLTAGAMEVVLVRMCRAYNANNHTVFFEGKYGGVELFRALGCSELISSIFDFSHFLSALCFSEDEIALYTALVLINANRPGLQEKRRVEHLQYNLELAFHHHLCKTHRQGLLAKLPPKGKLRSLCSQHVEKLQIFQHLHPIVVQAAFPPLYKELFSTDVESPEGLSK
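Stable Schneider cell line, Gal4 DNA-binding domain fused to ROR gamma, UAS-luciferase. Cmpd 1 hr RT → CuSO4 700 uM final → 20 hr RT → luciferase reagent 10 min → luminescence.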
HepG2 viability = HepG2 cytotoxicity, counter-screen for TGF-b inhibitors; HepG2 CAGA-GFP viability, ATP luminescence, 18 h; Potency, µM (titrated, usually from 46.1 µM), without a hit: at the highest dose activity change, negative = cytotoxicity, hits mostly cytotoxic; 0.76% of 410,000 active
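CellTiter-Glo luminescence gave cytotoxicity after 18 hours at 37 degrees C. The cells were HepG2 CAGA-GFP in 1% FBS DMEM, stimulated with 500 pg/mL TGF-beta after compound addition. %Activity was normalised to no-cell wells (complete cell-killing) and DMSO (no toxicity), and curves were fitted and classified.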
ATXN2 expr inh = reduces ATXN2 reporter expression in HEK-293 cells; 0.72% of 360,000 active; AID 1745845; HEK-293 ATXN2-luciferase reporter, luminescence, 24 h; Potency, µM (titrated, usually from 57 µM), for inactives: top-dose activity change, negative = inhibition, actives largely listed as inhibitors; further: on the % scale 0 is the no-effect control and ±100 the full control effect; nearly all actives have a fitted effect of over 55% in size
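qHTS (up to 57 uM final) was run with 24 h compound exposure of reporter cells at 37 °C. Each well was multiplexed: SteadyGlo luminescence measured ATXN2-luciferase expression after a fluorogenic Gly-Phe-AFC viability readout (25 uM final).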
An asterisk follows results filed as active; i = inactive; ? = inconclusive; . = not tested or not shown. The call rests on the fitted dose curve; in most records, active means well fitted curve in the direction sought with a large enough effect; inconclusive means small, poorly fitted or top-dose-only effect, or another doubt; inactive means no such curve, though single readings can be large; an effect the other way counts as inactive or inconclusive. Potency means the concentration at half of the fitted maximal effect.

SMILES	TGFb inhibitor	VP16 counter	S2 tox	RORgamma inh	HepG2 viability	ATXN2 expr inh
CCc1cccc(CC)c1-n1c(-c2cccnc2)n[nH]c1=S	14%	16µM*	i	3.5µM*	6%	-8%
COc1ccc(-c2c(C)[nH]n3c(=O)c(Cc4ccccc4)c(C)nc23)cc1	?	3.2µM*	i	2.5µM*	-44%	-3%
CCCCn1nnc(NC(=S)NC(=O)c2ccc(OCC)c([N+](=O)[O-])c2)n1	?	2.5µM*	i	2.8µM*	18%	7%
Nc1ccn(C(C=O)CC(C=O)CO)c(=O)n1 (stereo not drawn)	21%	.	i	.	-4%	15%
Cc1cc(C)c2[nH]c(C(=O)Nc3ccc4c(c3)OCO4)cc2c1	22%	-25%	?	0.4µM*	6%	1%
Cc1ccccc1C(=O)Nc1ccccc1C(=O)N/N=C\c1ccco1	-8%	?	i	10µM*	-19%	-2%
CCNC(=S)N/N=C/c1cn(Cc2ccccc2F)c2ccccc12	-13%	-7%	i	10%	-14%	-8%
CCOc1ccc(-n2c(-c3ccccc3)c[n+]3c2CCCCC3)cc1	?	3.5µM*	i	?	-28%	?
Cc1ccc(C(=O)N2C(=S)C(c3ccc(F)cc3)=NC23CCN(C)CC3)cc1	?	?	25µM*	75%	-50%	22µM*
O=C(N/N=C/c1ccc(N2CCOCC2)o1)c1cccc(C(F)(F)F)c1	-7%	4µM*	i	6.3µM*	-71%	-16%
CCC(C(=O)NC1CCCCC1)n1c(SCc2ccc(F)cc2)nc2ccncc21 (stereo not drawn)	?	12%	?	?	-20%	-6%
Oc1c(Br)cc(Br)cc1CNc1cccc2cccnc12	?	8.9µM*	i	14µM*	-63%	.
CCN(CC)Cc1cc(Oc2ccc(O)c(CN(CC)CC)c2)ccc1O	-2%	.	i	.	-34%	-20%
CCOc1ccc(C(=O)NCc2ccc3c(c2)CCN3C(=O)c2ccc(Cl)cc2)cc1	35%	.	.	.	7%	.
COc1ccc(CCCNC(=O)C2Cc3c(-c4ccccc4)ccnc3O2)cc1 (stereo not drawn)	?	.	18µM*	.	-32%	?
COc1cc2c(cc1OC)C(c1ccc(Cl)cc1)N(c1cccc(C#N)c1)C(=O)C2 (stereo not drawn)	3%	.	i	.	-22%	-22%
CCOC(=O)c1c(-c2ccccc2)c2cc(OC)ccc2n1CCCN(C)C	?	-4%	i	-8%	18µM*	.
Cc1ccc(-c2cnn(-c3ccccc3)c2N)cc1	?	?	i	?	-32%	-10%
Cc1ccc(O)c(CNc2cccc3cccnc23)c1	?	-6%	i	-3%	-2%	-16%
CC(C)c1cc(-c2n[nH]c(=O)n2-c2ccc3c(ccn3C)c2)c(O)cc1O	.	.	.	.	.	0.077µM*
CC(=O)/C(=C/c1ccccc1)C(=O)Nc1ccccc1C	13µM*	?	?	?	-48%	.
O=C1NC(=S)SC1=Cc1ccc(Cl)cc1	?	.	?	.	-30%	-30%
COc1ccccc1C1(O)CCN(CCCn2c3ccccc3c3ccccc32)CC1	.	4%	.	8%	.	.
Fc1ccc(NC(=S)Nc2nccs2)cc1	?	1µM*	.	0.32µM*	-15%	-15%
C=CC(=O)Nc1cccc(Oc2ncnc3[nH]cc(-c4cnc5ccccc5c4)c23)c1	-25%	.	?	.	-15%	15%
SMILES	TGFb inhibitor	VP16 counter	S2 tox	RORgamma inh	HepG2 viability	ATXN2 expr inh
COC(=O)c1cc([N+](=O)[O-])c(C)c(C)n1	-1%	.	i	.	-20%	.
C[N+](C)(CCCCCI)c1ccc(/C=C/c2nc3ccccc3s2)cc1	8.9µM*	.	.	.	-40%	.
COC(=O)Cn1cc(/C=N/NC(=O)c2ccc(C#N)cc2F)c2ccccc21	-6%	-2%	i	10µM*	-23%	0%
Cc1cccc(NC(=S)NC2CCCC2)c1C	-13%	7.1µM*	?	7.1µM*	-32%	-13%
Oc1ccc(/C=N/Nc2ccnc3cc(Cl)ccc23)cc1O	?	?	32µM*	?	-41%	?
O=C(Nc1nnc(-c2ccncc2)o1)c1ccccc1	?	5µM*	i	3.2µM*	-2%	-16%
O=C1Nc2ccccc2N=C(c2ccccc2)C1N(C(=O)c1ccnc2ccccc12)c1ccccc1 (stereo not drawn)	?	.	?	.	-41%	-37%
Cc1cnc(C)c(-c2cccc3c2OC(CNC(=O)C2(c4ccc(Cl)cc4)CC2)C3)n1 (stereo not drawn)	.	.	i	.	.	.
NNC(=S)Nc1c(Br)cc(F)cc1Br	-11%	?	i	6.3µM*	-11%	-19%
CC=C(C)C(=O)O[C@H]1C(C)=C[C@]23C(=O)[C@@H](C=C(CO)[C@@H](O)[C@]12O)[C@H]1[C@@H](C[C@H]3C)C1(C)C	.	.	.	.	.	-15%
Cc1ccccc1NC(=O)CCn1nc(-c2ccc(Cl)cc2)c2ccccc2c1=O	?	.	i	.	-21%	-6%
Oc1ccc(/C=N/Nc2ccnc3cc(Cl)ccc23)c(O)c1O	0%	-2%	i	-26%	-1%	3%
O=C1CCCC(O)=C1C(C#Cc1ccccc1)C1=C(O)CCCC1=O	?	-2%	?	30%	16µM*	?
O=C(Oc1cccc2cccnc12)c1cccc([N+](=O)[O-])c1	-16%	3.2µM*	i	3.5µM*	-12%	5%
Cc1ccccc1-c1cc(-c2ccccc2O)n[nH]1	-16%	?	i	5.6µM*	-64%	85%
COc1ccc(Cl)cc1NC(=O)CSc1c2c(nc3ccccc13)CCC2	?	.	.	.	-37%	.
S=C(Nc1ccccc1)Nc1nccs1	?	-13%	?	4%	-14%	.
CCOC(=O)c1c(C)oc2c1c(C(c1ccccc1)N1CCOCC1)c(O)c1ccccc12 (stereo not drawn)	19%	10µM*	.	?	9%	?
COc1cc(NC(=O)COc2cc(O)c3c(c2)OC(C)(C)CC3=O)cc(OC)c1OC	-26%	2.5µM*	?	?	-36%	?
C#C[C@]1(O)CCC2C3CCC4=C(CCC(=O)C4)C3CC[C@@]21C (stereo partly drawn)	.	5%	.	-2%	.	.
N#CCCn1c(=O)c(-c2cc(F)cc(F)c2)nc2cnc(N3CCOCC3)nc21	.	-2%	.	6%	.	.

Source: PubChem
